Measured values from PubChem BioAssay AID652231 (Johns Hopkins Ion Channel Center, 2013).
Out of some 2,300 compounds screened, about 55 (2%) were called active.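 How the source made its calls: active means duplicate-averaged calcium signal over 20% of the ionomycin maximum, relative to buffer baseline; inactive means the rest.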 What follows is part of a selection rich in actives, with near analogues and random picks from the rest.

Experiment: compound-evoked intracellular calcium rise – cell-based, counter-screen for TMEM16A inhibitor project, confirmation (AID 652231);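 on calcium response (% of ionomycin): each well's signal is peak minus trough fluorescence divided by its pre-addition baseline; 0% = buffer wells and 100% = ionomycin wells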
Settings: TMEM16A/YFP HEK293, Fluo4 calcium mobilization, at 10 µM; hits give high values
For Cc1ccc(F)cc1NC(=O)Cc1nn(C)c(=O)c2ccccc12, the calcium response (% of ionomycin) was “inactive”. With CC1=NN(c2cccc(Cl)c2)C(=O)C12CC(C)=C(C)CS2 (configuration not stated) the calcium response (% of ionomycin) was “inactive”. In the case of O=C(N/N=C/c1cc(Cl)cc([N+](=O)[O-])c1O)C(O)(c1ccccc1)c1ccccc1, the calcium response (% of ionomycin) is reported as “inactive”. With O=C(COc1ccccc1)NCc1ccc2c(c1)OCO2 the calcium response (% of ionomycin) was “inactive”. In the case of CCCCn1ccnc1C(=O)c1cccc(S(=O)(=O)N2c3ccccc3CC2C)c1 (configuration not stated), the calcium response (% of ionomycin) is reported as “inactive”. For CC(NC(=O)c1ccco1)C(=O)Nc1nc(-c2ccccn2)cs1 (configuration not stated), the calcium response (% of ionomycin) was “inactive”. With Cc1ccc2c(c1)N(CC(=O)N1CCCc3ccccc31)C(=O)C(C)O2 (configuration not stated) the calcium response (% of ionomycin) was “inactive”. For CSc1nnc2c(n1)OC(c1ccsc1)N(C(C)=O)c1ccccc1-2 (configuration not stated), the calcium response (% of ionomycin) was “inactive”. For Cc1ccc(-n2[nH]c(C)c(/C=N/N3C(=O)c4cccc5cccc(c45)C3=O)c2=O)cc1, the calcium response (% of ionomycin) was 43.5% (active). With COc1ccc(OCC(=O)NCCc2ccc(S(N)(=O)=O)cc2)cc1 the calcium response (% of ionomycin) was “inactive”. With N#Cc1nc(COc2ccc(-c3ccccc3)cc2)oc1NCc1cccnc1 the calcium response (% of ionomycin) was “inactive”. For O=C1c2ccccc2C(Nc2ccc3c(c2)OCCO3)N1Cc1ccco1 (configuration not stated), the calcium response (% of ionomycin) was “inactive”. For CSc1nsc(NC(=O)Nc2ccccc2)n1, the calcium response (% of ionomycin) was “inactive”. In the case of CSc1cccc(NC(=S)N(C(C)C)C(C)c2ccccn2)c1 (configuration not stated), the calcium response (% of ionomycin) is reported as “inactive”. With Cc1ccc(C(=O)O)cc1-c1ccc(/C=C2\SC(=O)N(CC(=O)Nc3ccc4c(c3)OCO4)C2=O)o1 the calcium response (% of ionomycin) was “inactive”. In the case of CCCc1cc(=S)n2c([nH]c3ccccc32)c1C#N, the calcium response (% of ionomycin) is reported as “inactive”. In the case of CCCC(=O)Nc1ccccc1N1CCN(C(=O)c2ccccc2)CC1, the calcium response (% of ionomycin) is reported as “inactive”. For CCOC(=O)C(Sc1ncc(C#N)c(N)n1)C(C)C (configuration not stated), the calcium response (% of ionomycin) was “inactive”. In the case of Cc1ccc(-c2noc(CSc3nnnn3-c3ccccc3)n2)cc1, the calcium response (% of ionomycin) is reported as “inactive”. With Cn1c(CCN2CCCCCC2)nc2cc(NC(=O)Nc3ccccc3)ccc21 the calcium response (% of ionomycin) was “inactive”. For Cc1nc2c(C(=O)NCc3ccc4c(c3)OCO4)c[nH]n2c(=O)c1Cc1ccccc1F, the calcium response (% of ionomycin) was “inactive”. For S=C(NCc1ccc(Cl)cc1)NC12CC3CC(CC(C3)C1)C2, the calcium response (% of ionomycin) was “inactive”. With COc1ccc2[nH]cc(/C=C(/C#N)S(=O)(=O)c3ccccc3)c2c1 the calcium response (% of ionomycin) was “inactive”. With COc1ccc(CCC(=O)c2ccc(OC)cc2)cc1 the calcium response (% of ionomycin) was “inactive”. In the case of Cc1[nH]n(-c2cccc(Cl)c2)c(=O)c1-c1ccc(Cl)cc1, the calcium response (% of ionomycin) is reported as “inactive”. For O=C(CN1CCN(C(=S)NC2CCCC2)CC1)Nc1ccc(Oc2ccccc2)cc1, the calcium response (% of ionomycin) was “inactive”. For COC(=O)c1ccc(COC(=O)c2c(C)nn(Cc3ccccc3Cl)c2Cl)o1, the calcium response (% of ionomycin) was “inactive”. For O=C(O)c1ccc(NC(=O)C2CCCCC2)cc1, the calcium response (% of ionomycin) was “inactive”. In the case of CC(=O)c1c(C)[nH]c(C(=O)COC(=O)c2cccc(S(=O)(=O)N(C)c3ccccc3)c2)c1C, the calcium response (% of ionomycin) is reported as “inactive”. With CCOC(=O)C1=C(CN2CCc3ccccc32)NC(=O)NC1c1cccc([N+](=O)[O-])c1 (configuration not stated) the calcium response (% of ionomycin) was “inactive”. For Cc1ccc2c(c1)N(S(=O)(=O)c1cc(-c3cc(C)no3)ccc1C)CCO2, the calcium response (% of ionomycin) was “inactive”. For CCc1cc2c(N3CCN(c4nnc(CC)s4)CC3)ncnc2s1, the calcium response (% of ionomycin) was “inactive”. In the case of CCCOc1ccc(Cc2c(Cl)nc(SC)nc2NC)cc1, the calcium response (% of ionomycin) is reported as “inactive”. With CCCCNC(=O)CSc1nc2n[nH]c(C)c2c(=N)n1-c1cccc(Cl)c1C the calcium response (% of ionomycin) was “inactive”. For Cc1ccc(-n2ncc3c(N4CCN(c5ccc(F)cc5)CC4)ncnc32)c(C)c1, the calcium response (% of ionomycin) was “inactive”. With O=C(Nc1ccccc1)c1ccccc1NC(=O)C(F)(F)F the calcium response (% of ionomycin) was “inactive”. With Cn1c(CN2CCOCC2)nc2cc(NC(=O)c3ccc(Cl)cc3)ccc21 the calcium response (% of ionomycin) was “inactive”. In the case of COc1ccc(C(=O)NC2CCCc3c2cnn3-c2cccc(C)c2C)c(OC)n1 (configuration not stated), the calcium response (% of ionomycin) is reported as “inactive”. With O=C(NCCc1ccc2c(c1)OCCO2)c1cc2ccccc2o1 the calcium response (% of ionomycin) was “inactive”. With Cc1ccccc1-n1nnnc1SCCCC(=O)c1ccc(F)cc1 the calcium response (% of ionomycin) was “inactive”. In the case of CCOC(=O)c1cccc(NC(=O)CCn2nnc3ccccc32)c1, the calcium response (% of ionomycin) is reported as “inactive”. For CC(C)CNC(=S)NNC(=O)c1nn(C)cc1Cl, the calcium response (% of ionomycin) was “inactive”. In the case of c1ccc(-c2nnc(SCc3nc4ccccc4[nH]3)o2)cc1, the calcium response (% of ionomycin) is reported as “inactive”. In the case of O=C(NC(=S)Nc1ccccc1C(=O)O)c1ccc(-c2ccc(Br)cc2)o1, the calcium response (% of ionomycin) is reported as 29% (active). With CCOC(=O)N1CCN(C(=O)c2ccc3c(c2)N(Cc2ccc(C)cc2)CCS3)CC1 the calcium response (% of ionomycin) was “inactive”. For C=CCSc1nsc(NC(=O)Nc2cccc(C(C)=O)c2)n1, the calcium response (% of ionomycin) was “inactive”. With CCOC(=O)C1CCN(c2ncnc3c2oc2ccc(Br)cc23)CC1 the calcium response (% of ionomycin) was “inactive”. With N#CC1=C(SCc2ccccc2)NC(=O)C(C#N)C12CCCC2 (configuration not stated) the calcium response (% of ionomycin) was “inactive”. In the case of C=C(C)Cn1c(C)cc(C)c(S(=O)(=O)c2ccccc2C)c1=O, the calcium response (% of ionomycin) is reported as “inactive”. In the case of Cc1nc(C)c(-c2csc(NCCc3ccccc3)n2)s1, the calcium response (% of ionomycin) is reported as “inactive”. In the case of COc1cccc(CNS(=O)(=O)c2ccc3c(c2)CC(C)N3C(=O)C2CCC2)c1 (configuration not stated), the calcium response (% of ionomycin) is reported as “inactive”. In the case of S=C(NCC1CCCO1)N1CCN(c2ccc(Cl)c(Cl)c2)CC1 (configuration not stated), the calcium response (% of ionomycin) is reported as “inactive”. With Cc1cc(C=O)c(C)n1-c1ccc(NC2CCCCC2)c([N+](=O)[O-])c1 the calcium response (% of ionomycin) was “inactive”. For CCN(CC)S(=O)(=O)c1ccc(N(C)Cc2ccc(C(F)(F)F)cc2)nc1, the calcium response (% of ionomycin) was “inactive”. With COC(=O)c1ccc(NC(=O)c2ccccc2NS(=O)(=O)c2ccccc2)cc1 the calcium response (% of ionomycin) was “inactive”. For Cc1nc2ccccc2cc1OCc1ccc(F)cc1, the calcium response (% of ionomycin) was “inactive”. With O=C(CNCCC1=CCCCC1)Nc1ccccc1N1CCCCCC1 the calcium response (% of ionomycin) was “inactive”. With C=CCn1c(SCC(=O)Nc2nc3ccccc3s2)nnc1-c1ccccc1O the calcium response (% of ionomycin) was “inactive”. In the case of O=C(Nc1nc(-c2ccc3c(c2)OCO3)cs1)c1ccncc1, the calcium response (% of ionomycin) is reported as “inactive”. For CCOC(=O)N1CC=C2C(C#N)=C(N)C(C#N)(C#N)[C@H](c3cccs3)[C@H]2C1, the calcium response (% of ionomycin) was “inactive”. In the case of Cc1ccc(C)c(N2CCN(C(=O)CCCCn3c(=O)[nH]c4ccccc4c3=O)CC2)c1, the calcium response (% of ionomycin) is reported as “inactive”. In the case of CC1CCN(C(=O)c2ccc(CSc3ccc(Cl)cc3)cc2)CC1, the calcium response (% of ionomycin) is reported as “inactive”. With CCC(=O)Nc1ccc2nc(C)n(Cc3ccccc3Cl)c(=O)c2c1 the calcium response (% of ionomycin) was “inactive”. In the case of O=S1(=O)CCN(Cc2ccccc2Cl)CC1, the calcium response (% of ionomycin) is reported as “inactive”. For CN1c2ccc(C=O)c3c(C=O)ccc(c23)N(C)C1(C)C, the calcium response (% of ionomycin) was 64.5% (active). For O=C1NC(=O)C2C1C(c1ccc([N+](=O)[O-])cc1)=NN2Cc1ccccc1 (configuration not stated), the calcium response (% of ionomycin) was “inactive”. In the case of COc1ccc(Cl)cc1NC(=O)CCS(=O)(=O)c1cc2c(cc1C)NC(=O)CO2, the calcium response (% of ionomycin) is reported as “inactive”. With Fc1ccc2[nH]c3c(N4CCSCC4)ncnc3c2c1 the calcium response (% of ionomycin) was “inactive”. In the case of COc1ccc(CN(C)C(=O)CC(c2ccccc2)c2ccccc2)cc1, the calcium response (% of ionomycin) is reported as “inactive”. In the case of COc1ccc(S(=O)(=O)NCCCCOc2ccc(Cl)cc2)cc1, the calcium response (% of ionomycin) is reported as “inactive”. For Cc1ccc(N)cc1-n1c(C)ccc1C, the calcium response (% of ionomycin) was “inactive”. In the case of COc1ccc(NC(=O)C2=CC(c3ccc(OC)c(OC)c3)=NS(=O)(=O)N2C)cc1, the calcium response (% of ionomycin) is reported as “inactive”. For Cc1ccc(NC(=O)C(C)c2cccc(C(=O)c3ccccc3)c2)cc1 (configuration not stated), the calcium response (% of ionomycin) was 20.5% (active). With COc1ccc(-n2c(C)cc(C(=O)CSc3nnc(-c4cccs4)o3)c2C)cc1 the calcium response (% of ionomycin) was “inactive”. With Fc1ccc(CSc2nnc(-c3cc4c(s3)-c3ccccc3CC4)o2)cc1 the calcium response (% of ionomycin) was “inactive”. For N#Cc1nc(N)nc(N(c2ccccc2)c2ccccc2)n1, the calcium response (% of ionomycin) was “inactive”. With Cc1ccc(C)c(N2CCN(S(=O)(=O)c3ccc4c(c3)oc(=O)n4C)CC2)c1 the calcium response (% of ionomycin) was “inactive”. For Cc1nc(CNS(=O)(=O)c2ccc(Oc3ccccc3)cc2)cs1, the calcium response (% of ionomycin) was “inactive”. With CN(C)c1cc[n+](Cc2ccccc2)cc1 the calcium response (% of ionomycin) was “inactive”. With Cc1ccc(NC(=O)CN(C)CC(=O)Nc2cccc(F)c2)cc1[N+](=O)[O-] the calcium response (% of ionomycin) was “inactive”. In the case of Cn1c(=O)n(C)c2cc(S(=O)(=O)N3CCCc4ccccc43)ccc21, the calcium response (% of ionomycin) is reported as “inactive”. In the case of CN(Cc1cccnc1)C(=O)c1cc(COc2ccc3ncccc3c2)on1, the calcium response (% of ionomycin) is reported as “inactive”. For S=C(NCc1cccs1)Nc1ccc(Cl)cc1, the calcium response (% of ionomycin) was “inactive”. In the case of O=C(Nc1cccc(S(=O)(=O)Nc2ccc(Cl)cc2)c1)c1ccc2c(c1)OCCO2, the calcium response (% of ionomycin) is reported as “inactive”. In the case of Cc1cccc(N=Nc2c(O)[nH]c3ccc(F)cc23)c1, the calcium response (% of ionomycin) is reported as “inactive”. For Cc1ccc(-c2csc(-c3c[nH]c4ccccc34)n2)cc1, the calcium response (% of ionomycin) was “inactive”. With COc1ccc(CNc2nnnn2C)cc1 the calcium response (% of ionomycin) was “inactive”. In the case of O=c1cc(C(F)(F)F)[nH]c(=O)n1C1CCCCC1, the calcium response (% of ionomycin) is reported as “inactive”. In the case of COc1ccc(-c2nc(CCNC(=O)c3ccc(Br)o3)cs2)cc1, the calcium response (% of ionomycin) is reported as “inactive”. For CCCCCc1ccc(-c2ccc(C(=O)O)cc2)nc1, the calcium response (% of ionomycin) was “inactive”. With Cc1noc(C)c1COC(=O)c1cc2ccccc2cc1O the calcium response (% of ionomycin) was “inactive”. For CN(c1cccc(NC(=O)c2ccc(CN3CCc4ccccc4C3)cc2)c1)S(C)(=O)=O, the calcium response (% of ionomycin) was “inactive”. For O=C(CSCc1ccc(Cl)cc1)N1CCN(Cc2ccc3c(c2)OCO3)CC1, the calcium response (% of ionomycin) was “inactive”. In the case of Cc1nc(SCC(=O)N2CCc3ccccc3C2)c2c(C)c(C)sc2n1, the calcium response (% of ionomycin) is reported as “inactive”. With Cc1cc(C)cc(NS(=O)(=O)c2ccc(Oc3ncc(C(F)(F)F)cc3Cl)cc2)c1 the calcium response (% of ionomycin) was “inactive”. For O=C(COC(=O)CCc1c[nH]c(=O)[nH]1)Nc1ccccc1Cl, the calcium response (% of ionomycin) was “inactive”. In the case of Cc1cccc(-n2c(SCC(N)=O)nc3c(c2=O)C2(CCCCC2)Cc2ccccc2-3)c1, the calcium response (% of ionomycin) is reported as “inactive”. In the case of CC(C)(C)C(=O)/C(C#N)=C/c1ccc(O)cc1, the calcium response (% of ionomycin) is reported as “inactive”. For CC(=O)c1cc(CN2CCC(C(=O)Nc3cccc(-c4cscn4)c3)CC2)cs1, the calcium response (% of ionomycin) was “inactive”. With CCn1nccc1C(=O)Nc1ccc(S(=O)(=O)NC23CC4CC(CC(C4)C2)C3)cc1 the calcium response (% of ionomycin) was “inactive”. With Cc1ccc(N2C(=O)S/C(=C/c3cn(C)c4ccccc34)C2=O)cc1 the calcium response (% of ionomycin) was “inactive”. With COc1cc(CC(=O)Nc2nc(-c3ccc(F)c(F)c3)cs2)cc(OC)c1OC the calcium response (% of ionomycin) was “inactive”.
